Tested on: LXRa homodimer (NR concentration 270 nM)
Assay: PBM binding z-score (relative to random genomic background probes); higher = stronger binding; sequences stand for … in GC…GCGATTGACAGCGTAGAATGAAGG
Procedure, shortened: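 Each nuclear receptor dimer, without ligand, was incubated for 1 h on custom Agilent 4×180K protein-binding microarrays. Binding was detected with antibodies against each partner (one per run), and scanned fluorescence was regression-normalized. The binding z-scores are referenced to random human genomic background probes.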

Row | Sequence | PBM binding z-score
1 | CCTAGTTGGTCAGCAGGTCACACACCGGATATGA | 1.16
2 | TGAAGGAGGTTAAAGATCAGGGAACGTGGCGTCG | 0.112
3 | GCTAGCAGGCCAATTGGGTCACTCAATGACGGGC | -0.545
4 | TCAGACTGGTGAAGGTAACTCAGGTACGCAGTCG | -0.387
5 | CAGCCTAGGTCACGGCCAGTATAGGAGGAACGTT | 0.175
6 | CTCGAAAGGTCGTGCTCAGGTGAGTAAACCAAAC | 0.151
7 | GCTTGAAGATCAAGGTTAAGAAAGACTAAGCTAA | -0.466
8 | CCTAGCAGGCCGGGGTCACTCAAGCATTTCGCTT | -0.0184
9 | CAGCCTAGGTCAGGGCCACTATAGGAGGAACGTT | -0.48
10 | CCGACTGGAGCAAAGGTTACCATACTCAGTACGA | 0.0439
11 | TGAATGAGGTTATAAGATCTGGGAACGTTGCAAA | -0.215
12 | GATACAGGGTCAGCTAGAGGCCAGGGTATGGAAA | -0.258
13 | ACACACAGGTGATGAAGGTAACTCAGGCTATCAT | 0.256
14 | AGCTCTAGGTAAAGATAGTTCAGTGAATGCAAAT | 0.0998
15 | CCTACTGGGCCAAAAAGGTCAATGATGCCGATAA | 1.68
16 | GCTCGGACGACAAGGTCAGAGCTTTGTCCGTAGA | -0.78
17 | GGAACGAGGGCAAAGTTGATAGCTTCTGTCGACG | -0.752
18 | ATATGTGGGTTACATCCGGGTCATTCAGGCTATG | 1.26
19 | CGAACTAGGTCATTGACAGGACTGTGAATAGTAA | 0.131
20 | TGAATGAGGTTATAAGATTAGGGAACGTTGCAAA | 0.076
21 | GCTAGTTGCTCAGTAAAAGGTCACACACCGGTCG | 4.51
22 | TTACCAAGGTGAGCTGAGGTCGTTAATCCAACTC | -0.294

— the supplement of paper PMC6555819
